Mtb FBA inh = inhibits M. tuberculosis FBA enzyme; AID 588726; actives 2.3% (n = 360,000); inhibition, % at 1 µM; purified M. tuberculosis FBA, fluorescence read-out; P9WQA3; in the data active = inhibition above about 27%
Target sequence (P9WQA3 whole entry, looked up): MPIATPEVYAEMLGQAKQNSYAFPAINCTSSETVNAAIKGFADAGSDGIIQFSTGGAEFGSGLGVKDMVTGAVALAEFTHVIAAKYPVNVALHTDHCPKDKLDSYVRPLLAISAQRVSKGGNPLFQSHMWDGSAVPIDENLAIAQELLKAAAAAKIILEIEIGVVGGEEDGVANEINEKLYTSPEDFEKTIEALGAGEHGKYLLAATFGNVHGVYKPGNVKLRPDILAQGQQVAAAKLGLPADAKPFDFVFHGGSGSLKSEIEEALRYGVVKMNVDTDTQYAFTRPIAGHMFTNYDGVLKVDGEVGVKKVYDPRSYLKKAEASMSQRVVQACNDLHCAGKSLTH
CCHF vOTU inh-1 = blocks the CCHF virus ovarian tumor domain protease. AID 651958. inhibition, % at 11.5 µM. actives 0.55% (n = 370,000). CCHFV vOTU protease, Pep-AMC fluorescence
Vc quorum ag = induces V. cholerae light production without autoinducers | V. cholerae BH1578 lux reporter, luminescence, 6 h | activation, % at 18.7 µM | actives 0.16% (n = 350,000) | AID 588436; in the data active = activation mostly above about 9.7%, no sharp cut-off
GDH-TPI inh = GDH-TPI coupled enzyme inhibition counter-screen; AID 588335; GDH-TPI coupled enzyme counterscreen, NADH absorbance; inhibition, % at 4.8 µM; actives 1.2% (n = 360,000)
CCHF vOTU inh-2 = confirmation of CCHF virus vOTU protease inhibitors; shares compounds with CCHF vOTU inh-1; Recombinant CCHFV vOTU, Pep-AMC fluorescence; inhibition, % at 11.5 µM; actives 17% (n = 1,900); AID 686976
A number is an active result; - = inactive; . = no result given. Hits are enriched below; roughly 3.9% of the tested compounds scored in any of these assays. Rule as the data show it, unless noted: active = inhibition above about 30%; inactive = the rest.

SMILES	Mtb FBA inh	CCHF vOTU inh-1	Vc quorum ag	GDH-TPI inh	CCHF vOTU inh-2
COc1ccccc1N(C)S(=O)(=O)c1ccc(C(=O)NC2CCCCC2)cc1	-	-	-	-	.
Oc1cc(CNCc2ccccc2)c(O)cc1CNCc1ccccc1	-	43	-	-	-
NN(Cc1ccccc1)C(=S)Nc1ccc(Cl)c(Cl)c1	-	-	-	-	.
Cc1ccc(C(=O)NC2(O)C(=O)c3ccccc3C2=O)cc1C	-	49	-	-	-
Cc1ccc(NN=C2c3ccccc3-c3ccccc32)cc1	-	34.7	-	-	-
O=C(CCN1C(=O)/C(=C/c2ccccc2Cl)SC1=S)NCCc1ccc(O)cc1	-	-	-	-	.
N#Cc1cc2ccc(N3CCOCC3)cc2cc1C#N	-	73	-	-	-
O=C(CCN1C(=O)/C(=C/c2cccs2)SC1=S)Nc1ccc(C(=O)O)c(O)c1	-	31.9	-	-	-
Cc1cc(NS(=O)(=O)c2ccc(NC(=O)c3oc4ccccc4c3C)cc2)no1	-	31	-	-	-
COC(=O)[C@]12C[C@H](CC(=O)NCc3cccc(C(F)(F)F)c3)C(=O)N(Cc3ccc4c(c3)OCO4)C1=C[C@H](C(C)(C)C)O[C@@H]2C	.	34.3	.	.	-
CC(C)=CCC[C@H](C)CC1Cc2[nH]c(=S)[nH]c(=O)c2C(c2ccc(Cl)cc2)O1 (stereo not given in full)	.	30	.	.	-
O=C(c1ccc(N2CCN(C(=O)c3ccccc3Br)CC2)cc1)c1cccc(F)c1	-	-	-	-	.
C[C@@H]1CN(C(=O)OC(C)(C)C)CCN1c1ccc(N2CC[C@H](O)C2)c(C#N)c1	.	48	.	.	-
CCS(=O)(=O)c1ccc2oc(Nc3ccc(C(C)(C)C)cc3)nc2c1	-	30	-	-	-
O=[N+]([O-])c1ccc(-c2c[nH]c(=S)[nH]2)cc1	-	-	-	-	.
Nc1cccc2c3c(oc12)CCCC3	-	-	-	-	.
Clc1ccc(C(c2ccc(Cl)cc2)n2cc[n+](CC(OCc3ccc(Cl)cc3Cl)c3ccc(Cl)cc3Cl)c2)cc1 (stereo not given)	-	41	-	-	-
Cc1ccc(-n2ncc3c2CCCC3NC(=O)CCC2=NNC(=O)CC2)cc1C (stereo not given)	-	-	-	-	.
COC(=O)c1cccc(-c2ccc(/C=N/N3C(=O)C4C5C=CC(C6CC56)C4C3=O)o2)c1 (stereo not given)	-	-	-	-	.
CCCCCCCCCCCCCCCC[N+](C)(C)Cc1ccc(F)cc1	-	56	-	-	57
CCCCNC(=O)C1(C)CCN1C(=O)Cc1cccc2ccccc12 (stereo not given)	-	47	-	-	-
O=C(/C=C/c1ccc(O)cc1)c1ccc(NC2=C(N3CCCCC3)C(=O)c3ccccc3C2=O)cc1	-	84	-	-	60
O=C(NC1CCCC1)c1ccc(CS(=O)Cc2ccccc2Cl)o1 (stereo not given)	-	34	-	-	-
Cc1ccc2[nH]c3c(=S)nc[nH]c3c2c1	-	-	-	-	.
CC(C)Cc1ccc(-c2cc3nc(NCCCn4ccnc4)ccn3n2)cc1	-	29.9	-	-	-
SMILES	Mtb FBA inh	CCHF vOTU inh-1	Vc quorum ag	GDH-TPI inh	CCHF vOTU inh-2
CCc1cc(-c2onc(C)c2-c2cscn2)c(O)cc1OC	-	30.5	-	-	-
CC(=O)Nc1ccc2nc(CN3CCC(CO)(CCc4ccccc4)CC3)ccc2c1	-	-	-	-	.
COCCCNC(=O)CC1C[C@H](C(=O)N2CCOCC2)[C@@]2(C)c3[nH]c4ccccc4c3CCN2C1=O (stereo not given in full)	-	-	-	-	.
O=C(NNc1cccc(Cl)n1)Nc1ccc(Cl)cc1	-	42.1	-	-	-
CCOc1ccc(NC(=O)N(CCN2CCOCC2)Cc2ccc3c(c2)CCCN3CC)cc1	-	41	-	-	-
Cc1ccc2cc(C#N)c(N3CCCN(S(=O)(=O)c4ccccc4)CC3)nc2c1	-	-	-	-	.
COC(=O)c1ccccc1S(=O)(=O)N1CCC(C(=O)OCC(=O)NC2CCCCC2C)CC1 (stereo not given)	-	-	-	-	.
Cc1ccc(-c2cc(N)n3nc(-c4ccc(C)cc4)cc3n2)cc1	-	-	-	-	.
CC(C)(C)c1ccc(S(=O)(=O)Nc2ccc(C(O)(C(F)(F)F)C(F)(F)F)cc2)cc1	-	49	-	-	-
CCOc1ccc(-c2nnc(-c3ccc(OC)cc3)o2)cc1	-	-	-	-	.
Cc1ccc(S(=O)(=O)c2nc(S(=O)(=O)CCO)sc2N2CCOCC2)cc1	-	-	-	-	.
CC(C)(C)NCCC(O)c1cc(C(F)(F)F)nc2c(C(F)(F)F)cccc12 (stereo not given)	-	30	-	-	-
Cc1ccc2[nH]c(=O)c3cc(C(=O)NCCC(C)C)sc3c2c1	-	-	-	-	.
Cc1ccc(CC2(C)C(=O)Nc3c(Cl)ccc(Cl)c32)cc1 (stereo not given)	-	-	-	-	.
Cc1c(C(=O)NC2CCCCC2)oc2ccc(F)cc12	-	-	-	-	.
COCCN(C(=O)c1cc(Cl)ccn1)c1c(N)n(Cc2ccccc2)c(=O)[nH]c1=O	-	-	-	-	.
Nc1c(C(=O)CCC(=O)O)oc2ccc(Cl)cc12	-	-	-	-	.
CC(=O)NNC(=O)c1cc2c3ccccc3n(C)c2s1	-	-	-	-	.
C[n+]1c2cc(N)ccc2cc2ccc(N)cc21	-	88.1	-	-	53.9
CCn1c(SCc2ccc(C(=O)Nc3nccs3)cc2)nnc1-c1ccc(N)cc1	-	-	.	-	.
COc1cc(C(=O)Nc2cc3c4c(c2)CC(=O)N4CCC3)cc(OC)c1OC	-	34	-	-	-
Cc1ccc(C)c(NC(=S)Nc2cccc3cnccc23)c1	-	-	-	-	.
CN(C)S(=O)(=O)c1ccc(NC(=O)c2cc(F)c(F)cc2Cl)cc1	-	-	-	-	.
COc1ccc(CCNC(=O)c2cc3c(=O)n4ccccc4nc3n(CCCN3CCOCC3)c2=N)cc1	-	-	-	-	.
Cc1[nH]c2ccc(F)cc2c(=O)c1SC(F)(F)C(F)F	-	29.9	-	-	-
SMILES	Mtb FBA inh	CCHF vOTU inh-1	Vc quorum ag	GDH-TPI inh	CCHF vOTU inh-2
Cc1cc(=O)oc2cc(OCC(=O)NCc3ccccn3)ccc12	-	-	-	-	.
COc1ccc(OCC(=O)NC(=S)Nc2ccc3c4c(cccc24)CC3)cc1	-	29.9	-	-	-
COC(=O)[C@]12C[C@H](CC(=O)NCCC(C)C)C(=O)N(Cc3ccc4c(c3)OCO4)C1=C[C@H](C(C)(C)C)O[C@@H]2C	.	31.8	.	.	-
CN(C1=C(N2CCCCC2)C(=O)c2ccccc2C1=O)c1ccccc1	-	41	-	-	-
O=C1C(Nc2ccccc2)=C(N2CCCCC2)C(=O)c2ccccc21	-	101	-	-	87
O=C1Nc2ccccc2N=C(c2ccc3c(c2)OCO3)C1N(C(=O)c1ccc2ccccc2c1)C1CC1 (stereo not given)	-	32.0	.	.	-
COc1ccccc1CNC(=O)COC(=O)c1cnccn1	-	-	.	-	.
C=C(C)COc1ccc(-c2nc(N)ncc2-c2ccc(OC)cc2)c(O)c1	.	29.8	-	.	-
CS(=O)(=O)N(CCC#N)Cc1ccc(/C=C2\C(=O)Nc3ccccc32)o1	-	-	-	-	.
O=C1c2ccccc2NC(c2ccccc2O)N1O (stereo not given)	-	-	-	-	.
Cc1cc(=O)oc2cc(NC(=O)c3cccc(F)c3)ccc12	-	-	-	-	.

Screening data (PubChem)
